Data as given in PubChem BioAssay (EPA / NIEHS).
“And” between values parts separate entries of the source, which are not always exact repeats. Identical values can stand only once. The source holds several records for some structures; these can differ, active in one and inactive in another. The source made the active and inactive calls. Rule for the calls: active = hit-call score of the fitted dose curve at least 0.9, where 1 is the maximum; inactive = score below 0.9.

What was measured:
[1] = ATG_PBREM_CIS: Attagene CIS-FACTORIAL HepG2 Assay for human Phenobarbital-responsive Enhancer Module (PBREM) (AID 2282955); details: HepG2 PBREM cis-reporter, Attagene multiplexed transcription; actives raise or lower the signal
Summary of the method: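 Multiplexed cis-reporter readout in human hepatoma HepG2 cells; PBREM-regulated transcript quantified after 24 h exposure by fluorescent RT-PCR fragment analysis. Signal changes up or down fitted relative to DMSO.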

[2] = molecular target: Paired box protein Pax-6 (Homo sapiens) (UniProt P26367); test: ATG_Pax6_CIS: Attagene CIS-FACTORIAL HepG2 Assay for human Paired Box 6 (PAX6) (AID 2282956); details: HepG2 CIS-FACTORIAL PAX6 reporter transcription, RNA readout; actives raise or lower the signal
Chain of Paired box protein Pax-6 (Homo sapiens) (P26367 whole entry, looked up): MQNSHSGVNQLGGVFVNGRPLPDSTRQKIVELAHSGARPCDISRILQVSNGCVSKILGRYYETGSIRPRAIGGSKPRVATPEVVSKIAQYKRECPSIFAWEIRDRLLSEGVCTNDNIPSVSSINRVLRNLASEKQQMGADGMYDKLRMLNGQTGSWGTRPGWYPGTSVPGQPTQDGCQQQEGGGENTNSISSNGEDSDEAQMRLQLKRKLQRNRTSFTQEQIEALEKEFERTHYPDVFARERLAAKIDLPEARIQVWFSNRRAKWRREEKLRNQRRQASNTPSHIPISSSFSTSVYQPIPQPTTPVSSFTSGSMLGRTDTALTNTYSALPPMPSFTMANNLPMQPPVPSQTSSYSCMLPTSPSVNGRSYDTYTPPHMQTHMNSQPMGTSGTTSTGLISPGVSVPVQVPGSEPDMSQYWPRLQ
Summary of the method: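 Values derive from bidirectional curve fitting of reporter mRNA signal relative to DMSO. HepG2 cells bearing transfected cis-regulated MRTUs were exposed for 24 h; transcripts were read by RT-PCR and capillary electrophoresis.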

[3] = ATG_PXRE_CIS: Attagene CIS-FACTORIAL HepG2 Assay for human Pregnane X Receptor Element (PXRE) (AID 2282957); details: HepG2 Attagene CIS-FACTORIAL PXRE reporter, mRNA; actives raise or lower the signal
Summary of the method: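 Fluorescent capillary electrophoresis of amplified reporter cDNA gave the signal, collected 24 h after dosing HepG2 cells that held transfected cis-element reporter constructs.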

[4] = ATG_PPRE_CIS: Attagene CIS-FACTORIAL HepG2 Assay for human Peroxisome Proliferator-activated Response Element (PPRE) (AID 2282958); details: HepG2 PPRE cis-element reporter, Attagene transcription factor profiling; actives raise or lower the signal
Summary of the method: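 DMSO served as negative control and baseline for bidirectional curve fitting. Signal came from PPRE-regulated reporter mRNA in HepG2 cells, measured 24 h post-dosing by RT-PCR, 6-FAM primer extension and capillary electrophoresis.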

[5] = ATG_RORE_CIS: Attagene CIS-FACTORIAL HepG2 Assay for human RAR-related Orphan Receptor Element (RORE) (AID 2282959); details: HepG2 Attagene cis-factorial RORE reporter, mRNA; actives raise or lower the signal
Summary of the method: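 Transfect HepG2 with MRTUs; treat 24 h; extract RNA; RT with oligo(dT); PCR with reporter-specific primers; 6-FAM primer extension; HpaI digest 2 h at 37 C; capillary electrophoresis. Fit vs DMSO, bidirectional.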

[6] = ATG_Sox_CIS: Attagene CIS-FACTORIAL HepG2 Assay for human SRY-box transcription factor (SOX) (AID 2282960); details: HepG2 Attagene cis-factorial SOX reporter, mRNA; actives raise or lower the signal
Summary of the method: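 Fluorescence-labelled cDNA fragments from reporter transcripts, sized by CE, give the signal. Cells: HepG2, transiently transfected with cis-regulated reporter units. Exposure 24 h; DMSO negative control; bidirectional curve fitting.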

[7] = molecular target: Transcription factor Sp1 (Homo sapiens) (UniProt P08047); test: ATG_Sp1_CIS: Attagene CIS-FACTORIAL HepG2 Assay for human Specificity Protein 1 (Sp1) (AID 2282961); details: HepG2 Sp1 cis-reporter transcription, actives raise or lower the signal
Chain of Transcription factor Sp1 (Homo sapiens) (P08047 whole entry, looked up): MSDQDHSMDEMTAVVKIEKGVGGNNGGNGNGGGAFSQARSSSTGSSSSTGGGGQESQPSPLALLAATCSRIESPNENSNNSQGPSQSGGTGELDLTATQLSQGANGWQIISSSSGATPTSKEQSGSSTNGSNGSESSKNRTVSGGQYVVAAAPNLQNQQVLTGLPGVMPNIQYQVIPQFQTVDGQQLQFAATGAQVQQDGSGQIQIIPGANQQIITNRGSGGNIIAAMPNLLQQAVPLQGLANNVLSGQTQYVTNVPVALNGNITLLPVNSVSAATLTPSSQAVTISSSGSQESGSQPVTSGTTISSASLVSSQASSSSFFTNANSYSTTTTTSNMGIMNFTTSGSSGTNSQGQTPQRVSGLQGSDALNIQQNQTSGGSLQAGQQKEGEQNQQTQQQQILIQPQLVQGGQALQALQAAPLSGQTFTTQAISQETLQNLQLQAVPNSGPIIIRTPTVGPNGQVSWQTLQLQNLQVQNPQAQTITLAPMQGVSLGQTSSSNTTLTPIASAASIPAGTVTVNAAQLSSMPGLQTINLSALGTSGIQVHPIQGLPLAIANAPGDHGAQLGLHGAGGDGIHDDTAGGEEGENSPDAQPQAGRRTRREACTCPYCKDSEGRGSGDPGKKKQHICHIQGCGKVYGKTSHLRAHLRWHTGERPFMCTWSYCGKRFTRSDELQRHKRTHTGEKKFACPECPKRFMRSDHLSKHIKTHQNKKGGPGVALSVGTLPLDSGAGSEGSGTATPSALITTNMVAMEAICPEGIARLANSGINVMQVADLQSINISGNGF
Summary of the method: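 Chemicals are dosed onto HepG2 cells transfected with multiple cis-promoter reporter constructs, and after 24 h reporter RNA is reverse-transcribed, PCR-amplified and resolved by capillary electrophoresis for fluorescence quantitation; activity is scored up or down against DMSO.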

[8] = ATG_SREBP_CIS: Attagene CIS-FACTORIAL HepG2 Assay for human Sterol Regulatory Element Binding (SREBP) (AID 2282962); details: HepG2 Attagene cis-factorial SREBP reporter, mRNA; actives raise or lower the signal
Summary of the method: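 Values derive from bidirectional curve fitting with DMSO as baseline. The underlying measurement is reporter mRNA from cis-element-regulated units in transiently transfected HepG2, quantified by RT-PCR and capillary electrophoresis after 24 h exposure.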

[9] = molecular target: Signal transducer and activator of transcription 3 (Homo sapiens) (UniProt P40763); test: ATG_STAT3_CIS: Attagene CIS-FACTORIAL HepG2 Assay for human Signal Transducer and Activator of Transcription 3 (STAT3) (AID 2282963); details: HepG2, Attagene cis-factorial STAT3 reporter transcription; actives raise or lower the signal
Chain of Signal transducer and activator of transcription 3 (Homo sapiens) (P40763 whole entry, looked up): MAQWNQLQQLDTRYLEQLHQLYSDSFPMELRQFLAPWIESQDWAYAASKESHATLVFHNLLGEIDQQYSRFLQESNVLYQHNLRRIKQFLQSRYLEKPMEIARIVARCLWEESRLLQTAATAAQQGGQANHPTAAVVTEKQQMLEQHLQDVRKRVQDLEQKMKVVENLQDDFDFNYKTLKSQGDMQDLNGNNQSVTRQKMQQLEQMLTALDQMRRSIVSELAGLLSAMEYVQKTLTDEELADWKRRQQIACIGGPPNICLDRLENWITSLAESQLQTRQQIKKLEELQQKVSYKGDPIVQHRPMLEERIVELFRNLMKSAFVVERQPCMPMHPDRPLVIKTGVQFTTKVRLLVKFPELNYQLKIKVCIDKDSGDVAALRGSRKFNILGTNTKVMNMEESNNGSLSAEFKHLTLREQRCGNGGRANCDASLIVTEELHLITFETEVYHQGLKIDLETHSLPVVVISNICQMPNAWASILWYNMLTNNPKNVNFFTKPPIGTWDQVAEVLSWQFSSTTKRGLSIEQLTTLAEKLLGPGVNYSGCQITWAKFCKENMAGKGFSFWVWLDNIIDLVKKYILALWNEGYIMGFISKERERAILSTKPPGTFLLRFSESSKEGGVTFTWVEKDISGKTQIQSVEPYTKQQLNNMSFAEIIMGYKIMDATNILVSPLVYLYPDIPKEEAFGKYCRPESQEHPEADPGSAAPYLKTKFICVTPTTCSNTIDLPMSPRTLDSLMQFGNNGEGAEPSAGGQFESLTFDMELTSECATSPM
Summary of the method: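 Readout is reporter transcript quantified by RT-PCR and capillary electrophoresis, with 6-FAM primer extension and HpaI digestion. Total RNA is taken 24 h after dosing transiently transfected HepG2 carrying cis-regulated reporter units. Bidirectional fit against DMSO.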

[10] = ATG_TA_CIS: Attagene CIS-FACTORIAL HepG2 Assay for human TA Basal Promoter (AID 2282964); details: HepG2 Attagene CIS-factorial TA basal promoter reporter; actives raise or lower the signal
Summary of the method: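 Background internal-marker endpoint from a 52-component HepG2 cis-reporter panel. Cells treated 24 h; reporter transcripts quantified via RT-PCR and CE fluorescence against DMSO baseline.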

| SMILES | AC50 [1] | outcome [1] | AC50 [2] | outcome [2] | AC50 [3] | AC50 [4] | outcome [4] | AC50 [5] | outcome [5] | AC50 [6] | outcome [6] | AC50 [7] | outcome [7] | outcome [8] | AC50 [9] | outcome [9] | outcome [10] | AC50 [8] | outcome [3] |
| --- | --- | --- | --- | --- | --- | --- | --- | --- | --- | --- | --- | --- | --- | --- | --- | --- | --- | --- | --- |
| CCCCNC(=O)OCC#CI | 25.9 µM (active) | inactive | 32.7 µM (active) | inactive | 48.6 µM (active) and 1.56 µM (active) and 1.73 µM (active) | 26.3 µM (active) | inactive | 27.3 µM (active) | inactive | 26.5 µM (active) | inactive | 31.9 µM (active) | inactive | inactive | 60.2 µM (active) | inactive | – | – | – |
| CON(C)C(=O)Nc1ccc(Cl)c(Cl)c1 | 31.9 µM (active) and 27.2 µM (active) | inactive | – | inactive | 26.7 µM (active) [middle of 4 runs] | 69.6 µM (active) | inactive | – | inactive | – | inactive | – | inactive | inactive | – | inactive | – | – | – |
| CCOC(=O)CC(SP(=S)(OC)OC)C(=O)OCC (stereo unspecified) | – | inactive | 100 µM (active) | inactive | 2.27 µM (active) and 12.2 µM (active) | 83.1 µM (active) and 32.5 µM (active) | – | 150 µM (active) | inactive | – | inactive | – | inactive | inactive | – | inactive | – | – | – |
| CCCN(CCC)c1c([N+](=O)[O-])cc(S(N)(=O)=O)cc1[N+](=O)[O-] | 2.2 µM (active) | inactive | – | inactive | 302 nM (active) and 134 nM (active) and 567 nM (active) | – | inactive | – | inactive | – | inactive | – | inactive | inactive | – | inactive | inactive | – | – |
| CO/C=C(/C(=O)OC)c1ccccc1Oc1cc(Oc2ccccc2C#N)ncn1 | – | inactive | – | inactive | 526 nM (active) [middle of 6 runs] | – | inactive | – | inactive | – | inactive | – | inactive | inactive | – | inactive | – | 32.4 µM (active) [middle of 4 runs] | – |
| COc1nc(NC(C)C)nc(NC(C)C)n1 | – | inactive | – | inactive | 18.6 µM (active) | – | inactive | 30.5 µM (active) | inactive | – | inactive | – | inactive | inactive | – | inactive | – | – | inactive |
| C=CCC1=C(C)C(OC(=O)C2C(C=C(C)C)C2(C)C)CC1=O (stereo unspecified) | – | inactive | 64.5 µM (active) [middle of 4 runs] | inactive | 566 nM (active) [middle of 6 runs] | – | – | 27.2 µM (active) [middle of 4 runs] | inactive | 90.4 µM (active) and 105 µM (active) | inactive | 54.2 µM (active) [middle of 5 runs] | inactive | inactive | – | inactive | – | – | – |
| N#CC(CCc1ccc(Cl)cc1)(Cn1cncn1)c1ccccc1 (stereo unspecified) | – | inactive | – | inactive | 1.5 µM (active) | – | inactive | – | inactive | – | inactive | – | inactive | – | – | inactive | – | 8.22 µM (active) | – |
| COc1nc(C)nc(NC(=O)NS(=O)(=O)c2ccccc2Cl)n1 | – | inactive | – | inactive | 31.3 µM (active) | – | – | – | inactive | – | inactive | – | inactive | inactive | – | inactive | – | – | inactive |
| COc1ccc(C(c2ccc(OC)cc2)C(Cl)(Cl)Cl)cc1 | – | inactive | – | inactive | 4.17 µM (active) [middle of 4 runs] | – | inactive | – | inactive | – | inactive | 24.4 µM (active) and 38.1 µM (active) | inactive | inactive | – | inactive | – | – | inactive |
| CCOC(=O)C(Cl)Cc1cc(-n2nc(C)n(C(F)F)c2=O)c(F)cc1Cl (stereo unspecified) | – | inactive | – | inactive | 39.8 µM (active) | – | inactive | – | inactive | – | inactive | – | inactive | inactive | – | inactive | – | – | – |
| Oc1ccccc1-c1ccccc1 | – | inactive | 57.7 µM (active) | inactive | 13.5 µM (active) and 3.11 µM (active) | – | – | – | – | 46 µM (active) | inactive | 50 µM (active) | inactive | inactive | – | inactive | – | 150 µM (active) | – |
| CNC(=O)ON=CC(C)(C)SC | – | inactive | – | inactive | – | – | inactive | – | inactive | – | inactive | – | inactive | inactive | – | inactive | – | – | inactive |
| N#Cc1nn(-c2c(Cl)cc(C(F)(F)F)cc2Cl)c(N)c1S(=O)C(F)(F)F (stereo unspecified) | 19.4 µM (active) | inactive | 48.4 µM (active) | inactive | 2.37 µM (active) and 44.9 µM (active) | 22.8 µM (active) | inactive | – | inactive | – | inactive | – | inactive | inactive | – | inactive | – | – | – |
| CCCCOC(=O)c1ccccc1C(=O)OCCCC | 27.5 µM (active) and 67 µM (active) and 50 µM (active) | inactive | – | inactive | 27.4 µM (active) [middle of 5 runs] | – | – | 29 µM (active) and 50 µM (active) | inactive | – | inactive | – | inactive | inactive | – | inactive | – | 75.8 µM (active) | – |
| CCCC1COC(Cn2cncn2)(c2ccc(Cl)cc2Cl)O1 (stereo unspecified) | 50 µM (active) | inactive | – | inactive | 4.09 µM (active) and 85 µM (active) | – | inactive | – | inactive | – | inactive | – | inactive | inactive | – | inactive | – | 15.9 µM (active) | – |
| COC(=O)C=C(C)OP(=O)(OC)OC | – | inactive | – | inactive | – | – | inactive | – | inactive | – | inactive | – | inactive | inactive | – | inactive | – | – | inactive |
| COC(=O)N(OC)c1ccccc1COc1ccn(-c2ccc(Cl)cc2)n1 | 1.67 µM (active) | – | – | inactive | 1.28 µM (active) | 0.343 µM (active) | – | 2.2 µM (active) | – | – | inactive | – | inactive | inactive | – | inactive | – | – | – |
| N#Cc1cc(Br)c(O)c(Br)c1 | – | inactive | – | inactive | 18.4 µM (active) | 21.1 µM (active) | – | 50 µM (active) | – | – | inactive | – | inactive | inactive | – | inactive | – | – | – |
| OC(c1ccc(Cl)cc1)(c1cncnc1)c1ccccc1Cl (stereo unspecified) | – | inactive | – | inactive | 2.17 µM (active) | – | inactive | – | inactive | – | inactive | 12.6 µM (active) | inactive | inactive | – | inactive | – | – | inactive |
| CCON=C(CC)C1=C(O)CC(c2c(C)cc(C)cc2C)CC1=O (stereo unspecified) | – | inactive | – | inactive | 34.9 µM (active) | – | inactive | – | inactive | – | inactive | – | inactive | inactive | – | inactive | – | – | – |
| COP(N)(=O)SC (stereo unspecified) | – | inactive | – | inactive | – | – | inactive | – | inactive | – | inactive | – | inactive | inactive | – | inactive | – | – | inactive |
| CCCCC(CC)COC(=O)c1ccccc1C(=O)OCC(CC)CCCC (stereo unspecified) | – | inactive | – | inactive | 9.84 µM (active) | 17.5 µM (active) | – | – | inactive | – | inactive | – | inactive | inactive | – | inactive | – | – | – |
| CNC(=S)S | – | inactive | – | inactive | 80 µM (active) | – | – | – | – | – | inactive | – | inactive | inactive | – | inactive | – | – | inactive |
| CCc1nn(C)c(C(=O)NCc2ccc(C(C)(C)C)cc2)c1Cl | 1.39 µM (active) | – | – | inactive | 3.17 µM (active) | 0.462 µM (active) | – | – | inactive | – | inactive | – | inactive | inactive | – | inactive | – | – | – |
